Measured values: PubChem BioAssay (Tox21)
Values without a mark were called inactive. Records with an inconclusive call do not appear. Where a call stands in place of a potency, no number is given. The source made the active and inactive calls. Unless noted, calls follow the shape of the dose curve; as a rule, active = well fitted curve in the direction sought with a large enough effect in the repeat runs; inconclusive = weak or mixed curves; inactive = no such curve, though single readings can be large; an effect the other way counts as inactive or inconclusive.

Key:
[1] = qHTS assay to identify small molecule agonists of the hypoxia (HIF-1) signaling pathway - cell viability counter screen (AID 1224844; calls by dose curve; also: nearly all actives have a fitted effect of over 50% in size; also: potency is read from the fitted curve at half-maximal effect)
Summary of the method: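 Cytotoxicity measured by CellTiter-Glo ATP luminescence in the wells also read for beta-lactamase signal. Cells were HRE-bla ME-180 (2,000/well, 0.5% dialyzed FBS), exposed to compounds for 17 h at 37C.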

[2] = qHTS assay to identify small molecule agonists of H2AX (AID 1224845; active = well fitted activation curve with a large enough effect in the signal ratio in the repeat runs, not every such curve was filed as active; the % refers to the signal ratio)
Summary of the method: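 Wild-type CHO-K1 cells, plated overnight, exposed 3hr at 37C to 15 concentrations (0.76% DMSO final). Lysed, then HTRF anti-pH2AX (S139) cryptate and anti-H2AX-d2 antibodies, 24 hr room temperature; 665/620 nm emission read.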

[3] = qHTS assay to identify small molecule agonists of the hypoxia (HIF-1) signaling pathway (AID 1224846; active = well fitted activation curve with a large enough effect in the signal ratio in the repeat runs, not every such curve was filed as active; the % refers to the signal ratio)
Summary of the method: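 Compounds added to ME-180 cells carrying hypoxia-response-element beta-lactamase reporter (0.5% dialyzed FBS, 5 h preplating), 17 h at 37C; agonist activity detected by CCF4-AM B/G FRET read-out.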

[4] = qHTS assay to identify small molecule agonists of H2AX - cell viability counter screen (AID 1224847; calls by dose curve; also: top concentration of the series differs between compounds; nearly all actives have a fitted effect of over 30% in size)
Summary of the method: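 CHO-K1 cells plated overnight at 37C, then exposed 3 h at 37C to compounds at 15 concentrations (0.76% DMSO final). Viability by CellTiter-Glo luminescence after 30 min at room temperature.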

[5] = qHTS assay to identify small molecule antagonists of the estrogen related receptor (ERR) signaling pathway from Tox21 library (AID 1224848); also: nearly all actives have a fitted effect of over 50% in size; also: potency is read from the fitted curve at half-maximal effect
Summary of the method: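 Compounds dissolved in DMSO are pin-transferred onto ERR reporter cells (2,000 per well) that have settled for 6 h at 37 C. Plates then incubate 18 h at 37 C before ONE-Glo luciferase reagent and a luminescence read 30 min later.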

[6] = qHTS assay to identify small molecule agonists of the estrogen related receptor (ERR) signaling pathway from Tox21 library (AID 1224849; calls by dose curve; also: nearly all actives have a fitted effect of over 15% in size); conditions: ERR reporter cell line, ONE-Glo luciferase, 18 h; at 92.4 µM (top of the series) unless noted
Summary of the method: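 Luminescent agonist read-out (One-Glo, 30-minute room-temperature incubation) following 18-hour compound treatment at 37 C of the ERR cell line, which had been plated 6 hours before dosing.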

[7] = qHTS RealTime-Glo MT Cell Viability Assay in HepG2 cells - 24 hour (AID 1224867); also: nearly all actives have a fitted effect of over 50% in size
Summary of the method: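 Luminescence read-out: viable HepG2 cells reduce a prosubstrate to a NanoLuc substrate, giving a signal proportional to live cell number. Reads taken at 0, 8, 16, 24, 32 and 40 h of compound exposure at 37 C.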

[8] = qHTS RealTime-Glo MT Cell Viability Assay in HEK293 cells - 32 hour (AID 1224868); also: nearly all actives have a fitted effect of over 50% in size; also: potency is read from the fitted curve at half-maximal effect
Summary of the method: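 Nonlytic real-time viability readout: viable cells convert prosubstrate to NanoLuc substrate, giving luminescence proportional to live cell number. HEK293, 600 cells/well, compound added after 5 h, continuous culture at 37 C.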

[9] = A CellTox Green Cytotoxicity Assay to monitor cytotoxicity in HEK293 cells - 0 hour (AID 1224869); also: nearly all actives have a fitted effect of over 50% in size
Summary of the method: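 Fluorescence from a DNA-binding dye excluded by viable cells was measured repeatedly in the same HEK293 wells (600 cells/well) during continuous compound exposure at 37 C. Each assay gives one read point: 0, 8, 16, 24, 32 or 40 h.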

[10] = molecular target: Thyrotropin receptor (Homo sapiens) (UniProt P16473); assay: qHTS assay to identify small molecule agonists of the thyroid stimulating hormone receptor (TSHR) signaling pathway (AID 1224843; calls by dose curve; also: nearly all actives have a fitted effect of over 45% in size)
Summary of the method: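 HEK293/TSHR, 800 cells/well; cpd 30 min RT; add cAMP-d2 + anti-cAMP-cryptate, 1 h RT; fluorescence read on plate reader. 15-pt titration, n=3.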

Thyrotropin receptor (Homo sapiens), sequence (P16473 whole entry, looked up): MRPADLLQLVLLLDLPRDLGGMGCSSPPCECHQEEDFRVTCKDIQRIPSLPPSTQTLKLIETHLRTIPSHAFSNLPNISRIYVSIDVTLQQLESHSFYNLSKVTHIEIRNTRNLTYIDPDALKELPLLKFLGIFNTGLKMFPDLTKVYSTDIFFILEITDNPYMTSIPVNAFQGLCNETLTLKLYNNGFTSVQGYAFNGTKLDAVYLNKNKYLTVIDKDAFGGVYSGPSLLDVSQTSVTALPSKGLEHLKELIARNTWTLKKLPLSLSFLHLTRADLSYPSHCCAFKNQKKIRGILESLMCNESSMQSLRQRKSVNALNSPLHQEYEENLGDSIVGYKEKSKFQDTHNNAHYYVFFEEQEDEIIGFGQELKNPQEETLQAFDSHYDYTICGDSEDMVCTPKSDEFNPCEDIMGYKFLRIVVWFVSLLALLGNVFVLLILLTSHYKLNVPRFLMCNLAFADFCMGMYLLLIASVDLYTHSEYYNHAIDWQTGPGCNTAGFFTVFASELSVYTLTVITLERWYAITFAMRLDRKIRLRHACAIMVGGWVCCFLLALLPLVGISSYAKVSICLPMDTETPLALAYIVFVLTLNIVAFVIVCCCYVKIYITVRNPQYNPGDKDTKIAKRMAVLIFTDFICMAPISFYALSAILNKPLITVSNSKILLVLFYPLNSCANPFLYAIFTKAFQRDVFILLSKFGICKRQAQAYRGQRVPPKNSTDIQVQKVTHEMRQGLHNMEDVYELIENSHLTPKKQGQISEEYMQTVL

Row | Compound | Potency [1] | Potency [2] | outcome [3] | Potency [4] | Potency [5] | activity change, positive = activation [6] | outcome [7] | Potency [8] | Potency [9] | Potency [10]
1 | O=C(O)c1cc(C(=O)O)c(C(=O)O)cc1C(=O)O | inactive | inactive | inactive | inactive | inactive | 4.66% | inactive | inactive | inactive | –
2 | CC(C)C[C@H](NC(=O)[C@H](Cc1ccccc1)NC(=O)c1cnccn1)B(O)O | 0.0213 µM (active) | – | inactive | – | 0.0237 µM (active) | -63.1% [at 42.5 µM] | – | 0.0379 µM (active) | inactive | inactive
3 | CC(=O)c1cccnc1 | inactive | inactive | inactive | inactive | inactive | 4.95% | inactive | inactive | inactive | –
4 | COc1cc(C)c(Cc2cnc(N)nc2N)cc1OC | inactive | inactive | inactive | inactive | inactive | -2.44% [at 42.5 µM] | inactive | inactive | inactive | –
5 | CC1(COc2ccc(CC3SC(=O)NC3=O)cc2)CCCCC1 (configuration not stated) | – | inactive | inactive | inactive | inactive | 7.77% [at 42.5 µM] | inactive | inactive | inactive | inactive
6 | N#Cc1ccc(CC(=O)c2cccc(C(F)(F)F)c2)cc1 | inactive | inactive | inactive | inactive | – | -29.1% | inactive | – | inactive | –
7 | CC(=O)S[C@H](C(=O)N[C@H]1Cc2ccccc2[C@H]2CCC[C@@H](C(=O)O)N2C1=O)C(C)C | inactive | – | – | inactive | inactive | 1.31% | inactive | inactive | inactive | inactive
8 | CCCCCCCCC(=O)OCC(C)OC(=O)CCCCCCCC (configuration not stated) | inactive | inactive | inactive | inactive | – | – | inactive | inactive | inactive | –
9 | C1=COCCC1 | inactive | inactive | inactive | inactive | – | – | inactive | inactive | inactive | –
10 | CC1=C(C)C(=O)C(C(CCCCCC(=O)O)c2ccccc2)=C(C)C1=O (configuration not stated) | inactive | inactive | inactive | inactive | – | – | inactive | inactive | inactive | –
11 | O=C(OCCCCCOC(=O)c1ccccc1)c1ccccc1 | inactive | inactive | inactive | inactive | inactive | 7.15% | inactive | – | inactive | –
12 | COC(=O)C(C)(C)C | – | inactive | – | inactive | inactive | -7.89% | inactive | – | inactive | inactive
13 | Cc1nc(C)c(C)nc1C | – | inactive | inactive | inactive | inactive | -0.837% | inactive | inactive | inactive | inactive
14 | CCOC(C)OCC | inactive | inactive | inactive | inactive | – | – | inactive | inactive | inactive | –
15 | O=c1[nH][nH]c2ccccc12 | inactive | – | – | inactive | – | – | inactive | – | inactive | inactive
16 | O=c1c2ccccc2oc2ccccc12 | inactive | inactive | inactive | inactive | – | – | inactive | inactive | inactive | –
17 | NCCOCCOCCN | – | inactive | – | inactive | inactive | -4.55% | inactive | inactive | inactive | inactive
18 | O=S(=O)(O)c1cc(Cl)c(Cl)cc1Cl | – | inactive | inactive | inactive | – | – | inactive | inactive | inactive | inactive
19 | CC(C)CC(C)(C)C | – | inactive | inactive | inactive | – | -31.7% | inactive | – | – | inactive
20 | CCCc1nc(C)c2c(=O)[nH]c(-c3cc(S(=O)(=O)N4CCN(CC)CC4)ccc3OCC)nn12 | inactive | inactive | inactive | inactive | – | – | inactive | inactive | inactive | –
21 | C=C(C)C(=O)OCCCCCCCCCCOC(=O)C(=C)C | inactive | inactive | inactive | inactive | inactive | 1.48% | inactive | inactive | inactive | –
22 | Cc1nc2sccn2c(=O)c1CCN1CCC(=C(c2ccc(F)cc2)c2ccc(F)cc2)CC1 | – | inactive | – | – | 26.6 µM (active) | -44.9% [at 42.5 µM] | inactive | 3.38 µM (active) | inactive | –
23 | Clc1cccc(C(c2ccc3nc[nH]c3c2)n2ccnc2)c1 (configuration not stated) | inactive | – | inactive | inactive | – | – | inactive | – | inactive | –
24 | CCCCCCCCS | inactive | inactive | inactive | inactive | – | – | inactive | inactive | inactive | –
25 | CC[C@H](NC(C)C)[C@H](O)c1ccc(O)c2[nH]c(=O)ccc12 | inactive | inactive | – | inactive | inactive | 4.6% [at 42.5 µM] | inactive | inactive | inactive | –
26 | CCOCCn1c(N2CCCN(C)CC2)nc2ccccc21 | inactive | inactive | inactive | inactive | – | – | inactive | inactive | inactive | –
